Assay outcomes deposited in PubChem by National Center for Advancing Translational Sciences (NCATS).
Many of the other results were omitted from the sample, so hits are more common in it than they were.
LmPK inh: blocks Leishmania mexicana pyruvate kinase activity; Q27686; purified LmPK, Kinase-Glo ATP luminescence, 1 h; Potency, µM (series often up to 57.5 µM), for the others: top-dose activity change, negative = inhibition, usual class: inhibitors; 290,000 compounds, 0.37% hits; also: potency is read from the fitted curve at half-maximal effect; % is scaled to controls: 0 for no effect and ±100 for the full control effect
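ATP generated from ADP (0.1 mM) and PEP (0.5 mM) by 0.1 nM LmPK over 1 h at room temperature (pH 7.2 imidazole buffer) was detected by coupled luciferase luminescence. Values were normalized to uninhibited and no-enzyme wells.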
Shiga toxin inh: blocks Shiga toxin action in Vero cells; Vero cells, Shiga toxin protein synthesis inhibition reporter; inhibition, % at 38.7 µM; 290,000 compounds, 9.2% hits; AID 2315; in the data active = inhibition mostly above about 28%, no sharp cut-off; inactive = mostly below about 43%; also: 0% is about no effect
TbPYK inhibitor: T. brucei pyruvate kinase inhibition. Q57TT1. TbPYK enzyme, Kinase-Glo Plus ATP luminescence, 45 min. Potency, µM (top dose mostly 76.8 µM), for the others: at the top dose activity, negative = inhibition, hits mostly inhibitors. 410,000 compounds, 0.12% hits. AID 624173; also: potency is read from the fitted curve at half-maximal effect; % is scaled to controls: 0 for no effect and ±100 for the full control effect; nearly all actives have a fitted effect of over 50% in size
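Assay buffer: 50 mM TEA pH 7.2, 100 mM KCl, 10 mM MgCl2, 0.05% BSA, 0.01% Tween-20. Pyruvate kinase from T. brucei plus substrate met compound, then ADP (130 uM final). Luminescence was read post 45 min RT.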
Cycloheximide cs: counter-screen hit for Shiga toxin inhibitors, cycloheximide; cell reporter, cycloheximide protein synthesis inhibition counterscreen; max response, %; 300,000 compounds, 12% hits; in the data active = max response mostly above about 13%, no sharp cut-off; inactive = mostly below about 14%; also: read at 38.3 µM for the half of the compounds with a filed dose; 0% is about no effect
Sm TGR block: S. mansoni TGR enzyme inhibition; purified TGR, DTNB reduction, TNB absorbance 405 nm; 360,000 compounds, 3% hits; Potency, µM (top dose mostly 114 µM), without a hit: at the top dose activity change, negative = inhibition, most hits filed as inhibitors; Q962Y6; also: potency is read from the fitted curve at half-maximal effect; % is scaled to controls: 0 for no effect and ±100 for the full control effect; nearly all actives have a fitted effect of over 60% in size
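TGR 20 nM + NADPH 100 uM (dispensed conc.), cpd preinc 15 min RT; start with NADPH (500 uM addition) then DTNB (15 mM addition). Kinetic TNB absorbance, 405 nm filter. Four-parameter Hill fit across titration.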
FBPA Giardia inh: blocks Giardia fructose-bisphosphate aldolase activity; Potency, µM (highest dose often 59.6 µM), for the others: top-dose activity, negative = inhibition, most hits filed as inhibitors; purified Giardia FBPA; A8B2U2; AID 2451; 290,000 compounds, 0.71% hits; also: potency is read from the fitted curve at half-maximal effect; % is scaled to controls: 0 for no effect and ±100 for the full control effect; nearly all actives have a fitted effect of over 55% in size
Target sequence (A8B2U2 whole entry, looked up): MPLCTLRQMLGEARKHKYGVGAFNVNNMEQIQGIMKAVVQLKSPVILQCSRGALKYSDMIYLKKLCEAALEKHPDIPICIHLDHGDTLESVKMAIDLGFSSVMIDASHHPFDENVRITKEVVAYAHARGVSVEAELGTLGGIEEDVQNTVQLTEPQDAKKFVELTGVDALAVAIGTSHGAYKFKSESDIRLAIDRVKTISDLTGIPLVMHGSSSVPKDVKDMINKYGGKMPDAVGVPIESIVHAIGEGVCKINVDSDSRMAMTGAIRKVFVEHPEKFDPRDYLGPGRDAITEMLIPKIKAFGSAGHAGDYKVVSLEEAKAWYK
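40 nM FBPA preincubated 10 min at RT with compound (up to 57.5 uM final), then substrate plus GAPDH/TPI/NAD/arsenate coupling and diaphorase/resazurin added. Fluorescence read after 20 min at RT, 525/598 nm.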
Starred values were filed as active, the others as inactive; u = inconclusive; x = no result given; [ ] = dose if it differs, or a comment. Unless noted, calls follow the shape of the dose curve; as a rule, active = well fitted curve in the direction sought with a large enough effect; inconclusive = small, poorly fitted or top-dose-only effect, or another doubt; inactive = no such curve, though single readings can be large; an effect the other way counts as inactive or inconclusive.

SMILES	LmPK inh	Shiga toxin inh	TbPYK inhibitor	Cycloheximide cs	Sm TGR block	FBPA Giardia inh
COC(=O)c1ccc(OCc2cc(=O)n3ccsc3n2)cc1	-23%	142*	1%	49*	1%	-12%
Cc1cc2c(nc1C)CCCCN2C[C@H](C)O/N=C\[C@@H](C)[C@H](OCc1ccccc1)C(C)C	x	x	x	x	x	-1%[12.9 µM]
N#C/C(C(=O)NCc1ccco1)=C1/SC(Cc2ccc(Cl)cc2)C(=O)N1c1ccccc1 (configuration not stated)	0%	-26	-7%	18*	-14%	-22%
CCC/C(=N\NC(=O)c1csc(C)c1C)c1cccs1	7%	84*	-3%	36*	12%	0%
CCCCn1c(N)c(N(CCOC)C(=O)c2ccc(-c3ccc(Cl)cc3)o2)c(=O)[nH]c1=O	x	x	-11%	x	45µM*	x
O=C(NCc1cccnc1)c1ccc(-c2ccc(Cl)cc2)o1	-10%	16	3%	16	0%	1%
Cc1cc(N2CCN(C(=O)c3ccco3)CC2)n2ncc(-c3ccccc3)c2n1	4%	64*	1%	31*	1%	14%
COc1cc2oc3ccccc3c(=O)c2cc1OC	-8%	18	51%	14	17%	-13%
Cc1nc(SCc2nc3c(C)cccc3[nH]2)c2oc3ccccc3c2n1	x	x	1%	x	x	x
CCOc1cc(/C=C2\SC(=S)N(Nc3ccccc3)C2=O)ccc1O	u	62*	-22%	55*	-3%	1%
CN(C)C(=O)c1cc(C(=O)c2ccc(C(F)(F)F)cc2F)c[nH]1	-2%	92*	2%	42*	3%	10%
O=Cc1cc(N=Nc2ccccc2Cl)ccc1O	22%	29	-2%	34*	5%	5%
N/C(CC(=O)Nc1ccc(F)cc1F)=N\OC(=O)c1cccs1	-2%	13	3%	-2	9%	6%
CC(C)OC(=O)CSc1nnc(-c2cnccn2)n1Cc1ccco1	-3%	40	6%	10	-4%	-5%
COc1ccc(Nc2nnc(SCC(=O)NC(=O)Nc3ccc4c(c3)OCCO4)s2)cc1	-1%	41	-11%	15*	-2%	0%
CCn1cc2c(n1)-c1c(oc(C(=O)Nc3ccc(Br)cc3F)c1C)CC2	x	x	-4%	x	-3%	x
CCOc1cc(/C=C2/N=C(C)C(C(=O)OC)=C2O)ccc1O	6%	-18	-7%	-3	-26%	-13%
O=C(CCc1nnc(-c2ccccc2)o1)NCc1cc(F)ccc1F	3%	29	-4%	17*	0%	4%
N#CCCn1c(=O)c(-c2cccs2)nc2cnc(OCc3ccccc3)nc21	x	x	6%	x	x	-6%
CC(=O)N1CCc2cc(S(=O)(=O)NC(CC(C)C)C(=O)Nc3ccc(C(C)C)cc3)ccc21 (configuration not stated)	x	x	-2%	x	-4%	x
CCOc1ccc(-n2c(SCC(N)=O)nc3c(oc4ccccc43)c2=O)cc1	x	x	-4%	x	-6%	x
Cc1cc(C(=O)COC(=O)C2=NNC(=O)CC2)c(C)n1-c1ccccc1	0%	38*	-3%	29*	1%	-8%
c1ccc(-c2noc(CSc3nc4ccccc4o3)n2)cc1	2%	56	-3%	17	2%	-5%
Cc1nc2ccc(S(=O)(=O)CCC(=O)Nc3ccc(C(C)C)cc3)cc2s1	x	x	-13%	x	0%	x
O=C(/C=C/Nc1ccc([N+](=O)[O-])cc1Br)c1cccc2ccccc12	-19%	42	-6%	20*	-4%	-4%
SMILES	LmPK inh	Shiga toxin inh	TbPYK inhibitor	Cycloheximide cs	Sm TGR block	FBPA Giardia inh
COc1ccc2c(n1)Sc1nc3ccccc3nc1N2	-19%	75*	-8%	56*	2%	-17%
CCCN(Cc1ccccc1)C(=S)Nc1ccc(F)cc1	-2%	-4	-6%	-2	6%	-3%
O=C(Nc1ccc2nc(SCc3ccccc3)sc2c1)c1ccccc1F	x	x	0%	x	1%	x
Cc1cc(O)c(C(c2ccc(F)cc2)N2CCCCC2)c(=O)n1Cc1ccco1 (configuration not stated)	x	x	1%	x	20µM*	x
CC(=O)Oc1cccc(/C=C2\Sc3ccccc3C2=O)c1	u	51*	-6%	28*	6%	-5%
Cc1cccc(NC(=O)c2cn(-c3ccccc3)nc2-c2ccccc2)c1C	x	x	-3%	x	-9%	x
N#Cc1c(-c2ccc(F)cc2)c(-c2ccc(F)cc2)nn(CCO)c1=O	x	x	-1%	x	x	x
c1cnc(N2CCN(c3ncnc4c3oc3ccccc34)CC2)nc1	0%	11	x	-2	u	0%
COC(=O)C1=C(c2c(C)noc2C)C[C@@H]2CC[C@H]1N2C(=O)NC1CC1	x	x	-1%	x	-4%	x
O=C(c1ccc(CS(=O)(=O)c2ccccc2)o1)N1CCOCC1	10%	16	8%	6	40µM*	3%
Cc1cc(C)cc(NC(=O)c2ccc(CSc3nnnn3C)cc2)c1	-5%	14	1%	-4	7%	-15%
COc1ccccc1NC1=C(Cl)C(=O)N(c2ccccc2)C1=O	6%	1	-1%	19	-6%	-5%
O=C(Cc1ccc(Cl)c(Cl)c1)N1CCOCC1	3%	35*	0%	8	5%	1%
CCCC(=O)Nc1ccc2nn(-c3ccc(OC)cc3)nc2c1	-3%	x	-1%	41*	2%	-8%
C/C(=N\OC(=O)c1cccc(Cl)c1)c1sc(C)nc1C	6%	25	-25%	-2	-3%	5%
O=C(NCCc1ccccc1)c1ccc(S(=O)(=O)N2CCCCC2)cc1	x	x	4%	x	x	x
Oc1ccc2ccc3[nH]cnc3c2c1	3%	74*	-1%	53*	-1%	-10%
Cc1ccc(C(=O)Nc2nnc(CC(=O)N/N=C/c3ccncc3)s2)cc1	10%	57*	-5%	30*	-13%	0%
O=C(O)CCNc1cc(N2CCN(C(=O)c3ccco3)CC2)c2noc3c2c1C(=O)c1ccccc1-3	-4%	-6	u	-6	16µM*	u
COc1ccc(N2C(=O)CC(N3CCN(S(=O)(=O)c4ccc(Cl)cc4)CC3)C2=O)cc1 (configuration not stated)	6%	-5	-4%	-3	-1%	0%
Cc1nc2ccccn2c(=O)c1NC(=O)c1ccccc1Cl	x	x	2%	x	2%	x
Cc1ccc(N2C(=O)C3ON(c4ccccc4)C(c4ccncc4)C3C2=O)c(C)c1 (configuration not stated)	2%	-21	-2%	17	50µM*	9%
CCOC(=O)Cn1nnc(-c2ccc(S(C)(=O)=O)cc2)n1	-1%	-26	0%	-5	10%	1%
